Laboratory results reported in PubChem BioAssay (NCI).
Compounds without any hit were thinned out: in the full panel of roughly 83,000, 20% have a hit.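 Assay: single dose, 48 h. Readout: percent growth (0 = no net growth; negative = cell death). Active: <10.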 Activity calls are given as the source filed them.

system: HL-60(TB) leukemia; test: NCI-60 one-dose screen, 48 h (100 = growth as untreated, 0 = no growth, -100 = all killed); settings: 10 µM unless noted

SMILES	growth
CCCCCCCCCCCC[N+](C)(C)Cc1ccccc1	-52.6% (active)
CCCCCCCCCCCCCCCCCC1OCC(COC(=O)O[C@]2(CC)C(=O)OCc3c2cc2n(c3=O)Cc3cc4ccccc4nc3-2)O1 (stereo not given in full)	102% (inactive)
CNC(=O)CCN1CCN(CC/C=C2\c3ccccc3Sc3ccc(Cl)cc32)CC1	50.2% (inactive)
N#CC(C#N)=C(C#N)c1c[nH]c2ccccc12	72.9% (inactive)
C=C(C)[C@@H]1CC[C@]2(C(=O)N[C@@H](Cc3ccccc3)C(=O)OC)CC[C@]3(C)[C@H](CC[C@@H]4[C@@]5(C)CCC(=O)C(C)(C)[C@@H]5CC[C@]43C)[C@@H]12	56% (inactive)
COc1ccc(-c2cn[nH]c2-c2cc(OC)c(OC)c(OC)c2)cc1OCc1ccccc1	20.4% (inactive)
COc1cc(/C=C/C(=O)c2cccs2)ccc1OCc1ccc(Cl)nc1	72.6% (inactive)
COc1ccc2nc3cc(Cl)ccc3c(NCCNCC(O)CO)c2c1 (stereo not given)	15.6% (inactive)
Fc1cnccc1-c1nc2ccc3[nH]ncc3c2c2c1CCCC2	16.9% (inactive)
O=C(O)CC(C(=O)O)/C(=C\c1ccccc1)c1ccccc1 (stereo not given)	107% (inactive)
COC(=O)c1cc(-c2ccc(OC)c(OC)c2)[nH]c1N/N=C/c1c(Cl)cccc1Cl	3.48% (active)
OCc1cccc(F)c1	107% (inactive)
CCN1C(=O)N(CC)C2C1NC(=S)N2/N=C/C=C/c1cccs1 (stereo not given)	-41.3% (active)
CNC1=C([N+](=O)[O-])C(c2ccc(OC)cc2)C(C#N)=C(c2ccc[nH]2)O1 (stereo not given)	93.9% (inactive)
CCOc1ccncc1[N+](=O)[O-]	103% (inactive)
N#Cc1ccccc1-c1ccc(Cn2c(-c3cscn3)nc3c(Cl)cccc32)cc1	85.8% (inactive)
CC1(C)OC2OC3C(CN)OC(c4ccccc4)OC3C2O1 (stereo not given)	49.3% (inactive)
CCN(C)S(=O)(=O)Nc1cccc(Nc2ncnc3cc(NC(=O)CCl)ccc23)c1Cl	4.38% (active)
O=C1/C(=C/c2cccc([N+](=O)[O-])c2)COc2ccc(O)c(O)c21	-19.5% (active)
N#C/C(=C\c1ccccc1Cl)c1cc2ccccc2[nH]1	98.8% (inactive)

SMILES	growth
COc1ccc(Cl)cc1NC(=O)c1c(NC(=O)C(F)(F)C(F)(F)F)sc2c1CCCCC2	12.4% (inactive)
CNc1ccc(CSc2ccc(Cl)cc2)cc1	5.59% (active)
O=C(/C=C/C12c3ccccc3C(c3ccccc31)C1C(=O)N(c3ccccc3)C(=O)C12)c1ccccc1 (stereo not given)	10.5% (inactive)
COc1ccc(Cn2cc3c(c2-c2ccc(OC)cc2)CCc2cnoc2-3)cc1	-6.74% (active)
BrCCCOc1ccc(Oc2ccc(OCCCBr)cc2)cc1	106% (inactive)
Cc1ccc(-c2[nH][nH]c(=O)c2-c2nc3ccccc3s2)cc1	101% (inactive)
Cc1cc2nc(NC(=O)CN3CCN(CCN4C(=O)c5cccc6cccc(c56)C4=O)CC3)sc2cc1C	52.3% (inactive)
COc1cc(Cl)cc(-c2nn(-c3cccc(NC(=O)Nc4cccc(C(F)(F)F)c4)c3)cc2-c2ccncc2)c1	-7.89% (active)
CN(C)c1ccc2cc(-c3cc4c(oc3=O)-c3ccccc3OC4O)c(=O)oc2c1 (stereo not given)	-66.5% (active)
CCNC(=S)N(Cc1ccccc1)Cc1ccccc1	96.2% (inactive)
Cc1cccc(C)c1NCc1nc(-c2ccccc2)n[nH]1	90.7% (inactive)
C=CCN1C(=O)c2cccc3c(N4CCOCC4)ccc(c23)C1=O	-5.15% (active)
CN1CCN(c2ccc3nc(-c4ccc5nc(-c6ccc(OCCC(C)(C)C)cc6)[nH]c5c4)[nH]c3c2)CC1	10.5% (inactive)
N#Cc1c(-c2cccc(Cl)c2)cc(-c2cccc(Cl)c2)[nH]c1=O	-11.9% (active)
Clc1ccc2c(NCCNc3nc(-c4ccccc4)cc(-c4ccccc4)n3)ccnc2c1	-46.6% (active)
O=c1nc2oc3ccc4ccccc4c3cc-2s1	-29.2% (active)
Fc1ccc(/C=N/n2c(-c3cc(Cl)cc(Cl)c3Cl)nn(CNc3ccc(Cl)nn3)c2=S)cc1	90.1% (inactive)
Cc1nc(/N=C(\N)NC(=O)Nc2cccc(Cl)c2)sc1C	42.8% (inactive)
NC(=S)N/N=C/c1ccc(Cl)s1	102% (inactive)
COc1ccc(OC)c([N+](=O)[O-])c1C=O	88.2% (inactive)
